Screening data deposited in PubChem by National Center for Advancing Translational Sciences (NCATS).
Nrf2 block: inhibitors of Nrf2 signaling; A549 ARE-Fluc reporter, luciferase luminescence, 18-24 h; Potency, µM (top dose mostly 46 µM), for the others: top-dose activity change, negative = inhibition, most hits filed as inhibitors; 360,000 compounds, 2.1% hits; AID 504444; also: % is scaled to controls: 0 for no effect and ±100 for the full control effect; nearly all actives have a fitted effect of over 60% in size
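A549 ARE_Fluc cells, 5000/well, 5% FBS OPTI-MEM; compounds in dose-response, 18-24 h at 37 °C/5% CO2; CellTiter-Fluor viability read (Ex 405/Em 525), then BugLite luciferase luminescence = Nrf2 activity.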
A549 viability: A549 cytotoxicity, counter-screen for Nrf2 inhibitors; A549 ARE-Fluc cells, CellTiter-Fluor viability, 18-24 h; Potency, µM (doses to about 46 µM), for inactives: at the highest dose activity change, negative = cytotoxicity, most hits filed as inhibitors; 390,000 compounds, 0.16% hits; also: % is scaled to controls: 0 for no effect and ±100 for the full control effect
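A549 ARE_Fluc cells in 5% FBS OPTI-MEM were exposed to compounds in concentration-response for 18-24 h at 37 deg C. Viability was read by CellTiter-Fluor fluorescence (Ex 405/Em 525) after 30 min, before the luciferase read.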
Rango dissoc inh: inhibition of RanGTP-driven Rango-importin beta dissociation; Biochemical FRET Rango-importin beta, RanGTP-induced dissociation; O95149+P62826; 340,000 compounds, 0.071% hits; Potency, µM (top dose mostly 46.1 µM), for inactives: top-dose activity change, negative = inhibition; calls by dose curve; also: % of control where 0% means no effect; nearly all actives have a fitted effect of over 45% in size
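Compounds sat 5 min at room temperature with 0.1 uM Rango biosensor plus 0.25 uM importin beta, then FRET pre-read. RanGTP-RCC1 (0.6 uM Ran, 2mM GTP, 0.2 uM RCC1) added for 45 min, and the CFP/YFP post-read measured blocked complex dissociation.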
Nrf2 activator: activates Nrf2 signaling; 410,000 compounds, 0.31% hits; AID 624171; AREc32 ARE-luciferase reporter (MCF7-derived line), luminescence, 24 h; Potency, µM (highest dose often 46.1 µM), inactives show top-dose activation, hits mostly activators; also: % of control where 0% means no effect; nearly all actives have a fitted effect of over 65% in size
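Steps: seed AREc32_Fluc cells (1000/well, 5% FBS OPTI-MEM); incubate overnight at 37 deg C; add 23 nL compound; incubate 24 hr; add Steady-Glo; hold 30 min RT; read luminescence.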
Rango-impB inh: inhibitors of Rango-importin beta complex formation. Q14974. Rango CFP/YFP FRET sensor + importin beta, 45 min. Potency, µM (titrated, usually from 92.2 µM), without a hit: at the highest dose inhibition of complex formation. 340,000 compounds, 0.031% hits; calls by dose curve;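 also: 0% = DMSO wells and 100% = buffer wells lacking importin beta; nearly all actives have a fitted effect of over 15% in size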
Target sequence (Q14974 whole entry, looked up): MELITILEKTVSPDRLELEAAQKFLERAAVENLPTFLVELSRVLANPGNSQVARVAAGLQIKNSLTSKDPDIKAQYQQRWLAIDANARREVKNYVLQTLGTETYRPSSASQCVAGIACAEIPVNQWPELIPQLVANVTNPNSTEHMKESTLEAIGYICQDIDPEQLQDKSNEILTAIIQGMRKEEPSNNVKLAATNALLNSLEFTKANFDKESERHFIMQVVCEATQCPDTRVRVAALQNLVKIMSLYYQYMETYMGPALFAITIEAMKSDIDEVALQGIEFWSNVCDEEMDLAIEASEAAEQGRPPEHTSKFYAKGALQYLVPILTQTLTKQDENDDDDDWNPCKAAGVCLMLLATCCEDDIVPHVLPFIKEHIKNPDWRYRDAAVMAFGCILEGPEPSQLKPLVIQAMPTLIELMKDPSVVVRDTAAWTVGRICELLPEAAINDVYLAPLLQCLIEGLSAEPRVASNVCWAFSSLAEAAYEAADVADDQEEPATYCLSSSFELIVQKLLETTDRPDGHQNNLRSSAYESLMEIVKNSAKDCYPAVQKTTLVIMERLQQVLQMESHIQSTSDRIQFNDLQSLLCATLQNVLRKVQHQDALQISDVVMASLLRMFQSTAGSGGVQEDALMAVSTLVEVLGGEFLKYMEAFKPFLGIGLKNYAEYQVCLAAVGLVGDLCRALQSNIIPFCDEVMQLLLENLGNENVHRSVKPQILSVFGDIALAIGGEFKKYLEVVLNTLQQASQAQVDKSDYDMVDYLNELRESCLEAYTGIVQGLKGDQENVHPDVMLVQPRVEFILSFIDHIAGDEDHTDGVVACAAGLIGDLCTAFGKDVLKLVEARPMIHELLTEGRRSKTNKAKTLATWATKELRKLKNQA
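FRET biosensor Rango (snurportin 1 IBB between N-terminal EYFP and C-terminal Cerulean), 50 nM in PBS/1 mM DTT/0.02% Tween-20/0.1% BSA, preincubated 5 min RT with compound; 0.125 microM importin beta added, 45 min RT, CFP/YFP FRET ratio read.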
* = called active by the depositor; ? = inconclusive; . = no result given; [ ] = dose if it differs, or a comment. This is a sample that favours compounds with a hit; in the whole collection about 2.3% have one here. Unless noted, calls follow the shape of the dose curve; as a rule, active = well fitted curve in the direction sought with a large enough effect; inconclusive = small, poorly fitted or top-dose-only effect, or another doubt; inactive = no such curve, though single readings can be large; an effect the other way counts as inactive or inconclusive. Potency is read from the fitted curve at half-maximal effect.

SMILES	Nrf2 block	A549 viability	Rango dissoc inh	Nrf2 activator	Rango-impB inh
O=C(Nc1ccc(OC(F)(F)F)cc1)c1[nH]ncc1[N+](=O)[O-]	7.3µM*	?	2%	?	3%
CCOC(=O)C1=C(CN(CC)Cc2ccccc2)NC(=O)NC1c1ccc(OC(C)C)cc1 (centres undefined)	18µM*	?	.	0%	.
CCc1cc2c(=O)c(-c3ccc4c(c3)OCCO4)c(C)oc2cc1OS(C)(=O)=O	23µM*	?	-11%	4%	-4%
O=C1/C(=C/c2cccs2)COc2ccccc21	34%	0%	2%	?	-3%
CCOc1ccccc1CNC(=O)c1ccc(NC(=O)N2CCSc3ncccc32)cc1	18µM*	2%	.	1%	.
CCc1cc2c(=O)c(-c3nc(C)cs3)c(CCCC(=O)O)oc2cc1O	0%	1%	-17%	3%	0%
Cn1c(SCC(=O)N/N=C/c2cc([N+](=O)[O-])ccc2O)nnc1-c1ccccc1	-26%	-3%	-2%	-1%	-2%
CCCC[n+]1ccn(C2=C([O-])c3ccccc3C(=O)/C2=N\S(=O)(=O)c2ccccc2)c1	20µM*	?	-5%	-2%	0%
COC(=O)C1=C(Nc2ccc(C)cc2)C=C(C)C(C(=O)OC)C1c1ccc(OC)cc1 (centres undefined)	-26%	.	-11%	-1%	?
COC(=O)c1ccccc1NC(=O)COc1ccccc1	?	-3%	-13%	10%	0%
COc1ccc(NS(=O)(=O)c2cc(Br)cc3c2N(C(=O)C2CC2)CC3)cc1OC	.	-12%	.	1%	.
O=C(NCC(c1ccco1)N1CCN(c2ccc(F)cc2)CC1)c1cccs1 (centres undefined)	10%	2%	36%	0%	0%
COc1cccc(N2CCN(C(=O)C3CCC(CNS(=O)(=O)c4ccc(Br)s4)CC3)CC2)c1 (centres undefined)	16µM*	-20%	.	0%	.
COc1cccc(NC(=O)c2sc(NC(=O)c3ccncc3)nc2C)c1	12µM*	0%	-22%	0%	-5%
Cc1cccc(-c2nnc(SCc3cc(=O)c4cccc(Cl)c4[nH]3)n2C)c1	.	1%	.	4%	.
CN(/N=C/c1cc(Cl)cc(Cl)c1O)c1c(Cl)cccc1[N+](=O)[O-]	24%	-1%	2%	25%	-1%
Cc1csc(-c2ccc3cc(Cl)cc(Cl)c3n2)n1	.	.	.	2.5µM*	.
NS(=O)(=O)c1ccc(N2N=C(c3ccccc3)CC2c2ccccc2Cl)cc1 (centres undefined)	21µM*	?	2%	1%	0%
COC(=O)c1ccccc1NC(=O)c1cc2c(s1)-c1ccccc1OC2	8%	7%	.	-1%	.
CCOc1ncccc1C(=O)NCC(c1ccco1)N1CCCCC1 (centres undefined)	6%	2%	-13%	2%	?
CN(C)C(=O)CSc1nc2ccc(N3C(=O)c4ccccc4C3=O)cc2s1	4%	-8%	25%	3%	-1%
CCc1ccc(NC(=O)CCCn2nc(C)c3c(C)n(-c4ccccc4)nc3c2=O)cc1	23%	-5%	.	0%	.
O=C(NCc1cccnc1)C(=O)NCC(c1ccco1)N1CCN(c2ccc(F)cc2)CC1 (centres undefined)	21µM*	-5%	4%	2%	2%
CN(C)c1ccc(/C=C2\Oc3ccc(C#Cc4cccc(N)c4)cc3C2=O)cc1	?	?	?	1%	?
Cn1c([N+](=O)[O-])cnc1N1CCN(c2nncs2)C1=O	16%	2%	21%	-1%	-2%
SMILES	Nrf2 block	A549 viability	Rango dissoc inh	Nrf2 activator	Rango-impB inh
Cc1c(Cl)cccc1NC(=O)c1cc(S(=O)(=O)N2CCCCC2)cn1C	.	12%	.	0%	.
C=CCNc1ncnc2c1cnn2-c1ccc(C)cc1C	9%	-5%	40%	1%	0%
O=C1CCCc2cc(S(=O)(=O)N3CCCC(C(=O)NCc4ccc(Cl)cc4)C3)ccc2N1 (centres undefined)	?	2%	.	0%	.
O=c1cc(-c2cccs2)oc2ccc(Cl)cc12	?	-5%	9%	11µM*	0%
CC(=O)c1ccc(NC(=O)c2cnc(N3CCCC3)nc2C)cc1	.	0%	.	4%	.
COc1ccc(-c2cc(-c3nc4ccccn4c3NCc3ccccc3)ccc2OC)cc1	15µM*	?	26µM*	-4%	?
COc1ccc(CCC2(C)NC(=O)N(C(C)C(=O)N3c4ccccc4CC3C)C2=O)cc1 (centres undefined)	3%	1%	-1%	-1%	0%
O=S(=O)(c1ccc2c(c1)OCCO2)N1CCN(S(=O)(=O)c2cccc(Cl)c2F)CC1	13%	3%	.	.	.
CCc1ccccc1NC(=O)CNC(=O)CSC(=S)N1CCCC1	-3%	-2%	7%	0%	1%
Cc1cccc(-n2ncc(C(=O)NCc3ccc4c(c3)OCO4)c2C2CCN(C(=O)OC(C)(C)C)CC2)c1	16µM*	-16%	.	0%	.
Cn1nc(C2CC2)cc1NC(=O)C1(C)CCN1C(=O)CCc1ccccc1 (centres undefined)	.	.	.	-1%[9.22 µM]	.
Nc1nc(OCC2CCCCC2)c2[nH]cnc2n1	18µM*	?	-22%	1%	2%
NS(=O)(=O)c1cccc(NC(=O)c2cc(=O)c3ccccc3o2)c1	-2%	-12%	-12%	13µM*	-2%
COc1cccc(CNC(=O)CN(c2cc(C)cc(C)c2)S(=O)(=O)c2c(C)noc2C)c1	0%	0%	-8%	-1%	-3%
Cc1cccc(NC(=O)CN2C(=O)C(c3ccc(F)cc3)=NC23CCCCCC3)c1C	23µM*	-17%	.	2%	.
COc1cc(OC)cc(C(=O)OCC(=O)N(C)c2ccccc2)c1	-29%	0%	1%	0%	1%
O=C(NC(=S)N1CCN(c2nc(-c3ccccc3)cs2)CC1)c1cncc(Br)c1	23µM*	-22%	-11%	17%	3%
Cc1cccc(N2CCN(C(=O)c3ccc4nc(-c5ccco5)c(-c5ccco5)nc4c3)CC2C)c1 (centres undefined)	21µM*	?	?	-2%	?
CC(=O)Nc1nc2n(n1)C(c1ccc(Cl)cc1)C=C(C)N2 (centres undefined)	-11%	-4%	13µM*	-1%	?
CC(=O)O[C@H]1C[C@@]2(C)[C@@H](C[C@@H](O)[C@H]3[C@@]4(C)CC[C@@H](O)[C@@H](C)[C@@H]4CC[C@@]32C)/C1=C(\CCC=C(C)C)C(=O)O	29%	-5%	15%	0%	0%
Cc1ccc(-n2c(SCC(=O)N3CCCc4ccccc43)nnc2-c2cccnc2)c(C)c1	-5%	2%	0%	-1%	0%
COc1ccc(Cl)cc1NC(=O)COC(=O)c1c(-c2ccccc2)noc1C	10µM*	-1%	0%	0%	-4%
COc1ccc(-c2nc(Cn3c(SCc4cccc(C(F)(F)F)c4)nc4cccnc43)c(C)o2)cc1OC	23µM*	-19%	.	-1%	.
